RecA splice inh: Mtb RecA intein splicing inhibition; cell-free RecA intein splicing, fluorescence; inhibition, % (no concentration beside the values); 290,000 tested, 0.75% active; AID 2221; in the data active means inhibition above about 30%
Target sequence (P9WHJ3 whole entry, looked up, canonical isoform): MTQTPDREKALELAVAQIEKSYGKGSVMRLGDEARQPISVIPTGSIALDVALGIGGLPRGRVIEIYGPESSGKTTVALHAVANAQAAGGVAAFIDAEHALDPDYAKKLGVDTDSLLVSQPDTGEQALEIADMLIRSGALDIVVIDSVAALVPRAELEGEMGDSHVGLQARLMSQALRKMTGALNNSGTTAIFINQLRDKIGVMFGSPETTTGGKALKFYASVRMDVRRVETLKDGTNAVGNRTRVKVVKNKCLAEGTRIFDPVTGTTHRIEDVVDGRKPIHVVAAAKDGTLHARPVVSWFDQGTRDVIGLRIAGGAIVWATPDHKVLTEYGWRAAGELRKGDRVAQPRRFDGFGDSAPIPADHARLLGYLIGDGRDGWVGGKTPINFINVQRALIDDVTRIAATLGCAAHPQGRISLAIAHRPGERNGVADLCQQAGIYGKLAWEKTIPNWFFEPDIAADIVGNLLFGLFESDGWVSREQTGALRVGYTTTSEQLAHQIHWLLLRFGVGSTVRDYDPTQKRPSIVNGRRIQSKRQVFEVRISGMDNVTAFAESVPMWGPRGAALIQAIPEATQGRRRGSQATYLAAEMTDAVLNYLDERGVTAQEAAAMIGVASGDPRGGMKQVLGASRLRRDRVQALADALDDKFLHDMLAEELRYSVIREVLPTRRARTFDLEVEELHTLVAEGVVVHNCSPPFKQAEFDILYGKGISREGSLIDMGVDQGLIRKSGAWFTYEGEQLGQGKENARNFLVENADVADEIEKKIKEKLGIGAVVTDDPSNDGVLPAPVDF
GDH-TPI inh: inhibits GDH-TPI coupling enzymes, artifact for Mtb FBA screen. GDH-TPI coupled enzyme counterscreen, NADH absorbance. inhibition, % at 4.8 µM. 360,000 tested, 1.2% active. AID 588335
FBA Mtb inh: Mtb fructose-bisphosphate aldolase inhibition; inhibition, % at 1 µM; AID 588726; purified M. tuberculosis FBA, fluorescence read-out; 360,000 tested, 2.3% active; P9WQA3; in the data active means inhibition above about 27%
CCHF vOTU inh-1: CCHFV vOTU protease inhibition; Pep-AMC fluorescence; inhibition, % at 11.5 µM; AID 651958; 370,000 tested, 0.55% active
CCHF vOTU inh-2: confirmation of CCHF virus vOTU protease inhibitors; shares compounds with CCHF vOTU inh-1; Recombinant CCHFV vOTU, Pep-AMC fluorescence; inhibition, % at 11.5 µM; 1,900 tested, 17% active; AID 686976
Large screens that a line does not name were inactive (follow-up assays come after a bar, where shown); ! = not confirmed by another sample. Rows were chosen to be rich in hits. Some 4.2% of all compounds tested hit in one or more screens of this group. Unless noted, no stated cut-off is given here; in the data, active means inhibition above about 30%; inactive means the rest.

CNc1ccc(Br)cc(C(=O)/C=C/c2ccc(OC)cc2)c1=O	CCHF vOTU inh-1 36 | CCHF vOTU inh-2 inactive
Cc1c(C)c2ccc(OCC(=O)N3CCN(c4ccccc4)CC3)cc2oc1=O	none (no result: CCHF vOTU inh-1)
CCC(C)(C)n1nnnc1C(c1cccnc1)N1CCN(c2cccc(C(F)(F)F)c2)CC1 (stereo not given)	CCHF vOTU inh-1 30.5 | CCHF vOTU inh-2 inactive
COc1ccccc1C(CCNCc1ccc(N(C)C)cc1)c1ccc(OC(C)C)cc1 (stereo not given)	CCHF vOTU inh-1 32.8 | CCHF vOTU inh-2 inactive
O=C(CCN1C(=O)/C(=C\c2ccco2)SC1=S)Nc1ccc(C(=O)O)c(O)c1	CCHF vOTU inh-1 33.6 | CCHF vOTU inh-2 inactive
COc1ccc(-c2c(-c3ccccc3)c(C(=O)C(=O)NCCCN(C)C)n3ccc4cc(OC)c(OC)cc4c23)cc1OC	CCHF vOTU inh-1 32.6 | CCHF vOTU inh-2 inactive
CCc1ccc(OCC(=O)Nc2ccc(S(=O)(=O)Nc3cc(C)on3)cc2)c(Br)c1	CCHF vOTU inh-1 44.0 | CCHF vOTU inh-2 inactive
NC(=O)C1CCN(C2=C(NS(=O)(=O)c3ccccc3)C(=O)c3ccccc3C2=O)CC1	none
Cn1c(Cc2cccs2)nnc1SCC(=O)Nc1ccc2cn[nH]c2c1	CCHF vOTU inh-1 31.4 (no result: RecA splice inh, GDH-TPI inh, FBA Mtb inh) | CCHF vOTU inh-2 inactive
O=C(c1ccco1)N1CCN(C(=O)c2ccc(CS(=O)c3ccc(Cl)cc3)o2)CC1 (stereo not given)	CCHF vOTU inh-1 39 | CCHF vOTU inh-2 inactive
O=S(=O)(Nc1cc(Sc2cccc3cccnc23)c(O)c2ccccc12)c1ccccc1	CCHF vOTU inh-1 40.3 (no result: GDH-TPI inh, FBA Mtb inh) | CCHF vOTU inh-2 inactive
C=CCN1C(=O)[C@H](CC(=O)NCCCC)[C@@]2(C(=O)OCC)CCCC=C12	none (no result: RecA splice inh, GDH-TPI inh, FBA Mtb inh)
CCCCN(C(=O)c1ccc(C#N)cc1)c1c(N)n(CCC)c(=O)[nH]c1=O	none
COc1ccc(C)cc1S(=O)(=O)N(C)CC(=O)Nc1ccc2c(c1)OCO2	CCHF vOTU inh-1 30.4 | CCHF vOTU inh-2 inactive
CCOc1ccc(CCNC(=O)c2ccc(Cl)c(S(=O)(=O)N3CCOCC3)c2)cc1OCC	CCHF vOTU inh-1 41.7 | CCHF vOTU inh-2 inactive
Cc1ccc(S(=O)(=O)Nc2ccc(Nc3nccn4c(-c5cccc(OC(F)(F)F)c5)cnc34)cc2)cc1	CCHF vOTU inh-1 29.9 (no result: RecA splice inh) | CCHF vOTU inh-2 inactive
COc1ccccc1NC(=O)CCCCCN1C(=O)c2cccc3cccc(c23)C1=O	none (no result: RecA splice inh)
CC1=C(SCc2ccccc2)C(=O)c2ccccc2C1=O	CCHF vOTU inh-1 104 (no result: RecA splice inh) | CCHF vOTU inh-2 87
CCOc1ccc(NC(=O)c2ccc3c(c2)OCCO3)cc1S(=O)(=O)N(CC)CC	CCHF vOTU inh-1 32 (no result: RecA splice inh) | CCHF vOTU inh-2 inactive
CC(C(=O)Nc1nc(-c2ccc(F)c(F)c2)cs1)N1C(=O)C2CC=CCC2C1=O (stereo not given)	CCHF vOTU inh-1 31 (no result: RecA splice inh) | CCHF vOTU inh-2 inactive
COCc1cc(N2CCN(C(=O)OC(C)(C)C)C[C@H]2C)ccc1N1C[C@@H](C)O[C@@H](C)C1	CCHF vOTU inh-1 35 (no result: RecA splice inh, GDH-TPI inh, FBA Mtb inh) | CCHF vOTU inh-2 inactive
CC1(C(=O)NCc2ccc(C(F)(F)F)cc2)CCN1Cc1c(F)cccc1F (stereo not given)	CCHF vOTU inh-1 31 (no result: RecA splice inh) | CCHF vOTU inh-2 inactive
COc1cc2c(cc1NCc1ccccn1)oc1ccccc12	FBA Mtb inh 29.2, CCHF vOTU inh-1 29.7 | CCHF vOTU inh-2 inactive
Cc1ccc(NC(=O)C2COc3ccccc3O2)cc1S(=O)(=O)N1CCOCC1 (stereo not given)	none (no result: RecA splice inh)
Cc1cc(/C=C2\C(=O)NC(=O)N(C)C2=O)c(C)n1-c1ccc2c(c1)OCO2	CCHF vOTU inh-1 33.5 | CCHF vOTU inh-2 inactive
CCO[C@H]1OC(C(=O)Nc2ccccc2)=C[C@@H](c2ccc(C(F)(F)F)cc2)[C@@H]1CCCO	CCHF vOTU inh-1 32 | CCHF vOTU inh-2 inactive
COc1ccccc1N(C)S(=O)(=O)c1ccc(C(=O)Nc2cccc(S(=O)(=O)N3CCOCC3)c2)cc1	CCHF vOTU inh-1 34.9 (no result: RecA splice inh) | CCHF vOTU inh-2 inactive
O=[N+]([O-])c1cccc(-c2ccc(/C=N/NC(=S)Nc3cccc(F)c3)o2)c1	none
CC1(C(=O)NCc2cccc(C(F)(F)F)c2)CCN1CCc1ccccc1 (stereo not given)	CCHF vOTU inh-1 31 (no result: RecA splice inh) | CCHF vOTU inh-2 inactive
Cn1c(C(=O)NN)cc2cc(Oc3ccccc3)ccc21	none
Cc1ccc(OCc2nnc(SCC(=O)Nc3ccc(S(N)(=O)=O)cc3)n2-c2ccc(Cl)cc2)cc1	none (no result: RecA splice inh, GDH-TPI inh, FBA Mtb inh)
Cc1ccc(NC(=S)N(Cc2ccc(Br)cc2)Cc2ccc(C(=O)O)cc2)cc1C	CCHF vOTU inh-1 31.1 | CCHF vOTU inh-2 inactive
COC(=O)C1=C(C)N(Cc2cccc(C(F)(F)F)c2)C(=NCc2ccc(C(F)(F)F)cc2)NC1c1cccc(F)c1 (stereo not given)	CCHF vOTU inh-1 38 (no result: RecA splice inh, GDH-TPI inh, FBA Mtb inh) | CCHF vOTU inh-2 inactive
CCCCN(C(=O)c1c(CC)noc1C)c1c(N)n(CCCC)c(=O)[nH]c1=O	none (no result: RecA splice inh)
CC(=O)N1CCOc2ccc(S(=O)(=O)Nc3cccc(C)c3)cc21	CCHF vOTU inh-1 31 | CCHF vOTU inh-2 inactive
Cc1c(NC(=O)C(C)OC(=O)c2ccc([N+](=O)[O-])s2)c(=O)n(-c2ccccc2)n1C (stereo not given)	CCHF vOTU inh-1 41.0 (no result: RecA splice inh) | CCHF vOTU inh-2 45.1
O=C1N=C(N2CCCCC2)S/C1=C\c1ccc(Cl)cc1	none
Cc1cccc[n+]1CCCCCCCCCC[n+]1ccccc1C	none
O=[N+]([O-])c1cc(/C=N/O)ccc1N1CCCC1	none
CCCCNc1c(-c2cccc(-c3cc(C(C)=O)cs3)c2)nc2ccc(C)cn12	none
Cc1ccc(S(=O)(=O)NC(=O)C2(C)CCN2C(=O)CC2CCCC2)nc1 (stereo not given)	none (no result: RecA splice inh)
CC(=O)Nc1ccc(S(=O)(=O)Nc2ccccc2C(=O)N2CCCC2)cc1	CCHF vOTU inh-1 30 | CCHF vOTU inh-2 inactive
CCCc1ccc(Oc2cn[nH]c2-c2ccc(O)c(C)c2O)cc1	CCHF vOTU inh-1 36 | CCHF vOTU inh-2 inactive
O=C(c1ccc(Cl)cc1)C1CCCN(C(=O)c2csnn2)C1 (stereo not given)	none
COc1ccc(C(C)=O)c2c(O)cccc12	CCHF vOTU inh-1 30.6 | CCHF vOTU inh-2 inactive
COCCNC(=S)N1C[C@H]2CON(C)[C@H]2C[C@H]1c1ccccc1Br	CCHF vOTU inh-1 33 (no result: RecA splice inh, GDH-TPI inh, FBA Mtb inh) | CCHF vOTU inh-2 inactive
Cc1ccc(-n2c3nc(=O)[nH]c(=O)c-3cc3cc([N+](=O)[O-])ccc32)cc1C	CCHF vOTU inh-1 31.0 (no result: RecA splice inh) | CCHF vOTU inh-2 inactive
O=C(O)c1cc(O)c2c(c1)[C@H]([C@H]1c3cc(C(=O)O)cc(O)c3C(=O)c3c(O[C@@H]4O[C@H](CO)[C@@H](O)[C@H](O)[C@H]4O)cccc31)c1cccc(OC3O[C@H](CO)[C@@H](O)[C@H](O)[C@H]3O)c1C2=O (stereo not given in full)	CCHF vOTU inh-1 118 | CCHF vOTU inh-2 107
C(=N\Nc1nc2ccccc2[nH]1)/c1ccccc1	none
Cc1ccccc1CN1CCN(CC2CC2)CC1CCO (stereo not given)	none
O=C(Nc1ccccc1C(=O)O)c1cccc(NC(=O)c2ccc(Br)o2)c1	CCHF vOTU inh-1 30.4 | CCHF vOTU inh-2 inactive
Cc1c(C)c2c(OCC(=O)Nc3cccnc3)cc3c(c2oc1=O)CCC(C)(C)O3	none
CCCCNc1c2c(nc3c(-c4ccccc4)c(C)nn13)CCC2	CCHF vOTU inh-1 30.1 (no result: RecA splice inh) | CCHF vOTU inh-2 inactive

Assay outcomes from PubChem.
